Compounds without any hit were thinned out: in the full panel of roughly 83,000, 20% have a hit.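 Step 1: grow cells in 96-well plates. Step 2: add test compound at a single concentration. Step 3: incubate 48 h. Step 4: record percent growth.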 A number with no mark means an inactive call. Activity calls are given as the source filed them. Rule for the calls: active = growth percent below 10; inactive = the rest.
Experiments:
Assay in all cases: NCI-60 one-dose screen, 48 h (100 = growth as untreated, 0 = no growth, -100 = all killed)
Settings in all cases: 10 µM unless noted
DU-145 prostate = test system: DU-145 prostate
K-562 leukemia = test system: K-562 leukemia
MALME-3M melanoma = test system: MALME-3M melanoma
MDA-MB-231 breast = test system: MDA-MB-231 breast
RXF 393 renal = test system: RXF 393 renal
SF-268 CNS = test system: SF-268 CNS
SF-295 CNS = test system: SF-295 CNS
SF-539 CNS = test system: SF-539 CNS
UACC-257 melanoma = test system: UACC-257 melanoma
M14 melanoma = test system: M14 melanoma
HCT-15 colon = test system: HCT-15 colon
HT29 colon = test system: HT29 colon
SNB-75 CNS = test system: SNB-75 CNS
SNB-19 CNS = test system: SNB-19 CNS
PC-3 prostate = test system: PC-3 prostate
SK-MEL-5 melanoma = test system: SK-MEL-5 melanoma
UACC-62 melanoma = test system: UACC-62 melanoma
LOX IMVI melanoma = test system: LOX IMVI melanoma
SK-MEL-28 melanoma = test system: SK-MEL-28 melanoma
U251 CNS = test system: U251 CNS

| SMILES | growth (DU-145 prostate) | growth (K-562 leukemia) | growth (MALME-3M melanoma) | growth (MDA-MB-231 breast) | growth (RXF 393 renal) | growth (SF-268 CNS) | growth (SF-295 CNS) | growth (SF-539 CNS) | growth (UACC-257 melanoma) | growth (M14 melanoma) | growth (HCT-15 colon) | growth (HT29 colon) | growth (SNB-75 CNS) | growth (SNB-19 CNS) | growth (PC-3 prostate) | growth (SK-MEL-5 melanoma) | growth (UACC-62 melanoma) | growth (LOX IMVI melanoma) | growth (SK-MEL-28 melanoma) | growth (U251 CNS) |
| --- | --- | --- | --- | --- | --- | --- | --- | --- | --- | --- | --- | --- | --- | --- | --- | --- | --- | --- | --- | --- |
| CCCCCSc1ccc2nc(NC(=O)OCC)sc2c1 | 22.8% | 15.9% | 42.2% | 26.4% | 7.13% (active) | 50.8% | 6.93% (active) | -12.1% (active) | 67.4% | 11.9% | 25.2% | 13.2% | 0.686% (active) | 37.4% | 21.3% | 5.59% (active) | 29.2% | 38.4% | 61.9% | – |
| Nc1nc2c(c3cnccc13)C(c1ccc(Cl)c(Cl)c1)Cc1cnccc1-2 (centres undefined) | -5.69% (active) | 4.04% (active) | -67% (active) | -35% (active) | -74.2% (active) | -10.9% (active) | -29.9% (active) | -45.1% (active) | -12.8% (active) | -44.2% (active) | -19.5% (active) | 8.17% (active) | -26.9% (active) | 13.7% | 5.13% (active) | -92.2% (active) | -37.3% (active) | -42.7% (active) | -41.3% (active) | – |
| N=C(N)c1ccc(-c2ccc(-c3ccc(F)cc3)s2)cc1 | -92.9% (active) | -62.9% (active) | -75.6% (active) | -86.8% (active) | -98.4% (active) | -79.9% (active) | -94.1% (active) | -95.4% (active) | -79.5% (active) | -83.1% (active) | -92.8% (active) | -64.1% (active) | -99.2% (active) | -86.5% (active) | -94% (active) | -99% (active) | -91.8% (active) | -95.1% (active) | -85.9% (active) | – |
| COc1cc2ncnc(-n3ncc4cc(NC(=O)Nc5ccccc5)ccc43)c2cc1OC | 10.5% | 39.1% | -13.8% (active) | -8.14% (active) | -84.3% (active) | 21.7% | 26.9% | 0.968% (active) | 28.7% | 6.8% (active) | 21% | 29.1% | -12.4% (active) | 44.7% | -18.4% (active) | 40.2% | 23.9% | 1.66% (active) | -15.1% (active) | – |
| CC(=O)Nc1nc(C)c(C(=O)N/N=C/N2CCCCC2)s1 | 137% | 137% | 119% | 111% | 112% | 111% | 127% | 99.3% | 120% | 111% | 111% | 109% | 81.6% | 103% | – | 113% | 107% | 103% | 114% | 105% |
| CCCCCCCCCCC(C[N+](C)(C)C/C=C/c1ccccc1)C(O)c1ccccc1 (centres undefined) | 1.19% (active) | -35.9% (active) | -28.6% (active) | -55.9% (active) | -54.3% (active) | -0.479% (active) | 35.6% | 40.5% | 21% | 6.02% (active) | 79.1% | -79.8% (active) | 5.59% (active) | 35.8% | -29.9% (active) | 30.6% | 17.4% | – | 21.2% | -93.9% (active) |
| CCn1cnc(C[C@H](NC(=O)[C@@H](NC(=O)Nc2cc(C(F)(F)F)cc(C(F)(F)F)c2)C(C)(C)C)C(=O)OC)c1 | -95.1% [100 µM] (active) | -47% [100 µM] (active) | -82.5% [100 µM] (active) | -93.6% [100 µM] (active) | -83.7% [100 µM] (active) | -89.2% [100 µM] (active) | -88.6% [100 µM] (active) | -93.4% [100 µM] (active) | -96.2% [100 µM] (active) | -90.8% [100 µM] (active) | -68% [100 µM] (active) | -82.9% [100 µM] (active) | -98.8% [100 µM] (active) | -98.2% [100 µM] (active) | -91.2% [100 µM] (active) | -98% [100 µM] (active) | -98.7% [100 µM] (active) | -87.4% [100 µM] (active) | -96% [100 µM] (active) | – |
| C/C(=N\Nc1cccc(Cl)n1)c1ccccn1 | 23.3% | 6.59% (active) | 21.6% | 36.8% | 24% | 12.8% | 0.34% (active) | 1.72% (active) | 2.3% (active) | -23.8% (active) | 23.5% | 26.2% | 36.6% | 23.1% | 29.3% | -51.6% (active) | -24.1% (active) | 0.322% (active) | 14.2% | – |
| Nc1nc2c(c3cnccc13)C(c1cccc(Cl)c1)Cc1cnccc1-2 (centres undefined) | 10.7% | 9.68% (active) | 62.4% | 8.99% (active) | 7.47% (active) | 20.7% | 8.34% (active) | -18.5% (active) | 60.2% | 1.08% (active) | 7.84% (active) | 4.99% (active) | 21% | 29.2% | 12.8% | -16.3% (active) | 26.7% | 8.05% (active) | 56% | – |
| N/C(=N\O)c1ccncc1 | 104% | 104% | 108% | 102% | 115% | 97.9% | 94.5% | 105% | 106% | 99.8% | 100% | 101% | 86.7% | 104% | 102% | 113% | 98.1% | 96.2% | 109% | – |
| CCOc1ccc2nc3ccc(Cl)cc3nc2c1 | 92.2% | 52.8% | 127% | 106% | -13% (active) | 107% | 110% | 92.7% | 101% | -100% (active) | 97.1% | 90.5% | 108% | 97.7% | 99.9% | 67.1% | 79.4% | 101% | 113% | – |
| N=C(N)c1ccc(-c2ccc(-c3ccc(Cl)cc3)s2)s1 | -87.8% (active) | -45.8% (active) | -29.9% (active) | -80.5% (active) | -85% (active) | -68.6% (active) | -68.8% (active) | -86.7% (active) | -37.7% (active) | -72.7% (active) | -84.8% (active) | -33.3% (active) | -96.4% (active) | -81.8% (active) | -91% (active) | 2.66% (active) | -31.2% (active) | -89.4% (active) | -87.8% (active) | – |
| COc1cc(OC)cc(-c2ccc(-c3ccc(C(=N)N)cc3)s2)c1 | -90.6% (active) | -39.8% (active) | -80.7% (active) | -77% (active) | -94.3% (active) | -72.2% (active) | -88.4% (active) | -88.7% (active) | -58% (active) | -90.5% (active) | -79.6% (active) | -68.8% (active) | -94.9% (active) | -71.8% (active) | -94.7% (active) | -100% (active) | -85.1% (active) | -86.3% (active) | -87.7% (active) | – |
| O=C(/C=C/c1cccc(O)c1)c1cccc(-n2cc(-c3ccc(Cl)cc3)[nH]c2=O)c1 | -69.8% (active) | -18.4% (active) | -36% (active) | -17.3% (active) | -61.1% (active) | -68.3% (active) | 4.32% (active) | -89.7% (active) | 22.1% | -13% (active) | -22.9% (active) | -10.1% (active) | 0.636% (active) | -10.6% (active) | – | -0.458% (active) | 5.09% (active) | -92.1% (active) | -86.4% (active) | -87.9% (active) |
| O=C(Nc1ccc(-n2cc(-c3ccncc3)c(-c3ccc(Cl)c(O)c3)n2)cc1)Nc1ccc(Cl)c(C(F)(F)F)c1 | 23.2% | 8.1% (active) | -13.6% (active) | -24.8% (active) | -47.8% (active) | 23.3% | -44.5% (active) | 2.77% (active) | -9.1% (active) | -58.6% (active) | 2.66% (active) | -92.4% (active) | -11.6% (active) | 27.4% | – | -89.4% (active) | -25% (active) | 5.17% (active) | -28.3% (active) | -31.4% (active) |
| CCC(C)CC(N)O (centres undefined) | 114% | 108% | 130% | 116% | 91.8% | 108% | 99.4% | 107% | 102% | 103% | 103% | 111% | 106% | 106% | 111% | 99.9% | 104% | 110% | 102% | – |
